Assay outcomes (PubChem)
HCV inhibitor: inhibitors of hepatitis C virus infection | Huh7.5.1 HCVcc-Cre infection, luciferase reporter, 44 h | Potency, µM (highest dose often 41.8 µM), actives largely listed as inhibitors | 3.4% of 340,000 active | AID 651820
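Seed cells (1,000/well) for 4 h; treat with compound and infect with HCVcc-Cre, moi about 0.5. Incubate 44 h, then detect luciferase activity.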
Pf growth 48h: P. falciparum growth inhibition at 48 hours (one generation). P. falciparum luciferase growth in erythrocytes, 48 h. Potency, µM (highest dose often 28.7 µM), most hits filed as inhibitors. 5.9% of 310,000 active
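Read-out is firefly luciferase luminescence from an integrated reporter in P. falciparum, so falling signal marks reduced parasite growth. Infected erythrocytes were at 2% hematocrit and 0.1% parasitemia (final) in Albumax-supplemented RPMI 1640.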
Shiga inhibitor: inhibitors of Shiga toxin in Vero cells. Vero cells, Shiga toxin protein synthesis inhibition reporter. inhibition, % at 38.7 µM. 9.2% of 290,000 active. AID 2315; in the data active = inhibition mostly above about 28%, no sharp cut-off; inactive = mostly below about 43%
HCMV antiviral: blocks human cytomegalovirus replication. HFF cells, HCMV-luciferase reporter, 72 h; hits give low values. activity change, negative = inhibition, % at 57.5 µM. 4.5% of 410,000 active. AID 1259415; in the data active = activity change below about -60%; inconclusive = no clear call, values can overlap the other calls; inactive = above about -39%
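Luciferase read-out from HCMV-luciferase-infected HFFs (MOI 1 PFU/cell) 72 h post infection at 37C; compounds added after 16 h cell attachment; activity normalized between buffer-only basal and Salinomycin (10uM) inhibitor controls.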
Pf growth 96h: P. falciparum growth inhibition at 96 hours; 6.9% of 320,000 active; Potency, µM (series often up to 28.7 µM), usual class: inhibitors; P. falciparum luciferase reporter growth, 96 h
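Plates of compound plus infected erythrocytes (2% hematocrit, 0.05% parasitemia final) incubate 96 hours, 37 C, 5% CO2. Detection reagent added; reduced luminescence from the parasites' luciferase reporter flags inhibition.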
Cycloheximide cs: affects cycloheximide protein synthesis inhibition readout, counter-screen | cell reporter, cycloheximide protein synthesis inhibition counterscreen | max response, % | 12% of 300,000 active | AID 2314; in the data active = max response mostly above about 13%, no sharp cut-off; inactive = mostly below about 14%; note: read at 38.3 µM for the half of the compounds with a filed dose
A number is an active result; i = inactive; ? = inconclusive; nt = no result shown; [ ] = dose if it differs, or a comment. The list is not random: actives were taken first. Their share in the collection is about 21%. Unless noted, calls come from the whole dose curve; as a rule, active = well fitted inhibition curve with a large enough effect; inconclusive = small, poorly fitted or top-dose-only effect, or another doubt; inactive = no such curve, though single readings can be large or run the other way.

SMILES	HCV inhibitor	Pf growth 48h	Shiga inhibitor	HCMV antiviral	Pf growth 96h	Cycloheximide cs
COC(=O)Cn1cc(C(=O)c2ccccc2F)c2ccccc21	i	i	i	i	1.7µM	i
CCCCc1cc(=O)oc2cc(C)cc(OC(C)C(=O)NCc3ccccn3)c12 (stereo not given)	?	?	i	i	?	i
O=[N+]([O-])c1cc(F)cc(F)c1Nc1ccc(F)cc1	i	nt	nt	i	nt	nt
Cc1ccccc1NC(=O)NC1CCCc2ccccc21 (stereo not given)	i	?	i	nt	?	i
Cc1ccc(OCC(=O)OCc2nc3scc(-c4ccccc4)c3c(=O)[nH]2)cc1C	i	i	nt	i	i	nt
C/C(=N/Nc1ncc(Br)cn1)c1ccc([N+](=O)[O-])cc1	i	i	nt	i	i	i
O=[N+]([O-])c1nn(-c2ccc(Cl)cc2)n(O)c1=NCc1cccnc1	?	i	i	i	i	22.5
COc1cccc(OCc2cc(C(=O)N(C)C3CCCCC3)no2)c1	nt	nt	nt	i	nt	nt
O=C(CSc1ccccn1)Nc1ccc2c(c1)oc1ccccc12	?	i	56.6	i	i	41.6
CNNC(=S)NCCC1=CCCCC1	i	i	i	i	i	16
CC(=O)Nc1ccc(NC(=O)c2cc(C3CC3)nc3c2cnn3C(C)C)cc1	10µM	?	nt	i	i	nt
O=C(Cn1c(=O)oc2cc(S(=O)(=O)N3CCCCCC3)ccc21)NC1CCCCCCC1	i	nt	i	i	12µM	i
O=[N+]([O-])c1ccc(NC(=S)NCc2ccncc2)cc1	?	i	i	i	?	i
CN(C)c1ccc(NC(=O)CC(NCc2ccccn2)C(=O)O)cc1 (stereo not given)	i	i	i	i	i	i
CC1CCCC(C)N1C(=O)COC(=O)Cc1ccc(F)cc1 (stereo not given)	i	i	i	i	i	i
CCCc1cc(C(=O)OCC(=O)N(CCC)c2c(N)n(Cc3ccccc3)c(=O)[nH]c2=O)sc1C	?	?	nt	i	i	nt
CC(C)OC(=O)c1c(NC(=O)C2CC=CCC2C(=O)O)sc2c1CCCCC2 (stereo not given)	nt	i	i	i	9.28µM	i
CN(C)C(=O)c1ccc(NC(=O)COC(=O)Cn2cc(C(F)(F)F)ccc2=O)cc1	i	i	nt	i	i	nt
COc1ccc(-c2nnc(SCCC(=O)O)n2-c2ccccc2)cc1	i	i	i	i	nt	i
COc1ccc(CNC(=O)C2CCN(c3nnc(C)c4c(C)n(-c5ccc(C)cc5)nc34)CC2)cc1	nt	nt	nt	-107	nt	nt
COc1cccc(N2CCN(CC(=O)Nc3nnc(-c4ccccc4)s3)CC2)c1	6.3µM	?	i	i	nt	i
CSC1=NC(=O)/C(=C/c2ccc(SC)cc2)S1	i	i	i	i	i	31
CC1(C(=O)NS(=O)(=O)Cc2cccc(Cl)c2)CCN1C(=O)C1(c2ccc(Cl)cc2)CCC1 (stereo not given)	nt	nt	nt	i	nt	nt
O=C(CCCc1c[nH]c2ccccc12)Nc1ccc(S(=O)(=O)Nc2ncccn2)cc1	i	i	i	i	i	i
CCN1CCCc2cc(CN(CCN3CCOCC3)C(=S)Nc3cccc(Cl)c3)ccc21	?	?	i	?	i	i
SMILES	HCV inhibitor	Pf growth 48h	Shiga inhibitor	HCMV antiviral	Pf growth 96h	Cycloheximide cs
Nc1nc(NCc2ccccc2)nc(-c2ccccc2)n1	10µM	?	i	i	nt	i
Cc1c(OCc2ccccc2)cccc1OCc1ccccc1	i	i	i	i	i	21
Cc1ccc(C(=O)NNC(=O)c2ccc(C)cc2)cc1	i	i	i	?	i	i
Cc1c(Cl)cnc(NC(=O)CSc2n[nH]c(N)n2)c1Cl	i	i	nt	i	i	nt
COc1ccc(OC)c(/C=N/NC(=O)CCN2CCN(C(c3ccccc3)c3ccccc3)CC2)c1	10µM	i	i	i	?	i
Cc1ccc(CSC2=Nc3ccccc3C3=NC(=O)CN23)cc1	7.9µM	?	i	?	?	i
CCc1ccc(NC(=O)C(=O)NCC(c2cccnc2)N2CCN(Cc3ccccc3)CC2)cc1 (stereo not given)	nt	nt	nt	i	nt	nt
COC(=O)c1cccc(NC(=O)c2cc3ccccc3o2)c1	i	9.28µM	35.3	i	i	29.3
CCOc1ccc(NC(=O)Nc2ccc3nsnc3c2)cc1	i	i	i	?	i	33
Cc1ncc(CO)c(CN)c1O	nt	i	nt	nt	i	nt
O=C(Nc1cccc(C(F)(F)F)c1)c1ccc2snnc2c1	nt	nt	nt	i	nt	nt
COc1ccc(NC(=O)CN(C)C(=O)c2sc3cc(Cl)ccc3c2Cl)cc1	?	?	nt	?	i	nt
O=C(NCCCN1CCC(Cc2ccccc2)CC1)C1CC(=O)N(C2CCCCCC2)C1 (stereo not given)	4µM	nt	i	i	?	i
O=C(NC1CCCC1)c1ccc(CSCc2ccccc2F)o1	i	nt	i	i	?	31
CCCCC(=O)c1c(O)c2ccccc2oc1=O	i	i	i	i	nt	i
Cc1[nH]n(-c2ccccc2)c(=O)c1/C=N/c1ccccn1	i	i	i	i	i	i
CCCNC(=O)N1[C@@H]2Cn3c(cccc3=O)[C@H]1[C@@H](C(=O)NCC(F)(F)F)[C@@H]2CO	nt	nt	nt	i	nt	nt
C=CCn1c(SC(C)C(N)=O)nc2sc(CC)cc2c1=O (stereo not given)	i	?	i	i	?	i
Cc1cc(NC(=O)c2ccc3c(c2)OCO3)no1	i	i	106	i	i	29
O=[N+]([O-])c1ccc2c(c1)CO[C@@]21O[C@H](CCO)C[C@H](O)[C@H]1O	nt	nt	nt	i	nt	nt
C[C@H](CO)N1C[C@H](C)[C@@H](CN(C)S(=O)(=O)c2ccc(F)cc2)Oc2ccc(NC(=O)Cc3ccccc3)cc2C1=O	i	nt	nt	i	nt	nt
COc1ccc(C2c3ccc(O)cc3Oc3ncn(CC(C)C)c(=N)c32)cc1 (stereo not given)	i	5.2µM	i	i	i	i
CCC(C(=O)Nc1cc(OC)cc(OC)c1)n1nc(-c2ccc(C)c(C)c2)ccc1=O (stereo not given)	nt	nt	nt	i	nt	nt
O=S(=O)(c1ccc2nc(COc3ccc(Cl)cc3Cl)[nH]c2c1)N1CCOCC1	?	nt	i	i	i	14
O=[N+]([O-])c1cccc(S(=O)(=O)NCc2ccncc2)c1	13µM	i	i	?	i	i
CCOC(=O)c1c(C)[nH]c(C(=O)COC(=O)/C=C/c2ccc(OC(F)F)cc2)c1C	i	?	i	i	i	i
O=C(COc1ccc(Br)cc1Cl)NC(=O)Nc1ccc2c(c1)OCCO2	i	i	63	i	i[5.75 µM]	36
O=C1C(=Cc2ccccc2Cl)CCc2ccccc21	nt	nt	nt	i	nt	nt
CC(C)n1ncc2c(C(=O)NCc3cccnc3)cc(C3CC3)nc21	7.94µM	?	nt	i	?	nt
CN(Cc1ccc(F)cc1)C(=O)c1cc(COc2ccc(F)cc2F)on1	i	i	i	?	?	i
